ALOX15B inhib: qHTS Assay for Inhibitors of 15-hLO-2 (15-human lipoxygenase 2); Polyunsaturated fatty acid lipoxygenase ALOX15B (Homo sapiens), O15296; purified 15hLO-2, xylenol orange hydroperoxide absorbance; Potency, µM (titrated, usually from 57.1 µM), without a hit: at the top dose activity change, negative = inhibition, most hits filed as inhibitors; 110,000 compounds, 0.56% hits; AID 881, 2007; further: nearly all actives have a fitted effect of over 60% in size
Target sequence (O15296 whole entry, looked up): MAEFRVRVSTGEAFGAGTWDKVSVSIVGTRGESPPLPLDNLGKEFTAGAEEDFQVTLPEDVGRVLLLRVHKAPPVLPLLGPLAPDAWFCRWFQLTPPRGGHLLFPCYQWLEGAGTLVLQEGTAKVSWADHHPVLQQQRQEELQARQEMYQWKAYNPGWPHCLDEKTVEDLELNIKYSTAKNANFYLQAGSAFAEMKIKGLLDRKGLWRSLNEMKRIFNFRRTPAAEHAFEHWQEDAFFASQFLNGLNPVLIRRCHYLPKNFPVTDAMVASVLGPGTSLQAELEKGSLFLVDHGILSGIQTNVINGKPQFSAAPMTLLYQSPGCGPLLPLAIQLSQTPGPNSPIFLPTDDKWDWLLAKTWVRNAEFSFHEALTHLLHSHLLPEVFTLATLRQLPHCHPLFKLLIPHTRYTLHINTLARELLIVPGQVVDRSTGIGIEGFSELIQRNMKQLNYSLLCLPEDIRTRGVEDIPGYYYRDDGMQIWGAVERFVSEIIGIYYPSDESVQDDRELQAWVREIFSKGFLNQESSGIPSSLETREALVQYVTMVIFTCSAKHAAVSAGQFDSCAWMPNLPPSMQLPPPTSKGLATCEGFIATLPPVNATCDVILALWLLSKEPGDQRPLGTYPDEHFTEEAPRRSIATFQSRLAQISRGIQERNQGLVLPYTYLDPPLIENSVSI
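Purified human 15hLO-2 (50 nM) preincubated 15 min with compound, then 45 uM arachidonic acid for 90 min at RT in 25 mM Hepes pH 7.5, 0.01% Triton X-100. Hydroperoxide detected by Fe-xylenol orange; 573/405 nm absorbance ratio.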
ALOX15 inhib: qHTS Assay for Inhibitors of 15-hLO (15-human lipoxygenase) | AID 887, 2007 | Polyunsaturated fatty acid lipoxygenase ALOX15 (Homo sapiens), P16050 | 74,000 compounds, 1.4% hits | Potency, µM (highest dose often 57.1 µM), for inactives: at the top dose activity change, negative = inhibition, usual class: inhibitors | purified 15hLO-1, xylenol orange hydroperoxide absorbance; further: nearly all actives have a fitted effect of over 55% in size
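40 nM 15hLO-1 + cpd, 15 min RT; start w/ 50 uM AA (final), 6 min RT; stop/detect w/ 200 uM XO + 300 uM Fe(II) in 50 mM H2SO4, 30 min; A573/A405. Buffer 25 mM Hepes pH 7.5, 0.01% Triton X-100. No-enzyme wells as negative control.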
* hit, by the source's call; u = inconclusive; x = not tested or not shown; ! = repeats disagree; [ ] = remark or other dose. This is one part of a sample in which hits are shown more often than they occur. The call rests on the fitted dose curve; in most records, active means well fitted inhibition curve with a large enough effect; inconclusive means small, poorly fitted or top-dose-only effect; inactive means no such curve, though single readings can be large or run the other way. On the % scale 0 is the no-effect control and ±100 the full control effect; potency means the concentration at half of the fitted maximal effect.

SMILES	ALOX15B inhib	ALOX15 inhib
CS(=O)(=O)Nc1cccc(-c2nccc(NCc3cccs3)n2)c1	-6%	u
COc1ccccc1O	4%	-10%
CCCCc1cc(=O)oc2cc(C)c(CN3CCCC3)c(O)c12	-2%[2.29 µM]	13µM*
COc1ccc(OCCC(=O)OCC(=O)NCc2ccco2)cc1	-5%	13µM*
COc1ccc(Cn2nnnc2CN(Cc2cc3cc(C)ccc3[nH]c2=O)C2CCCC2)cc1	4%[2.29 µM]	5%
NCCOc1ccccc1Cc1ccccc1	43%	x
CCCn1c(NC(=O)c2ccccc2)nc2ccccc21	38%	18%
COc1ccc(-c2c3c([nH]c(=S)c2C#N)CCC3)cc1	1%[2.29 µM]	x
Cc1cc(C)n2nc(SCc3ncc(-c4ccccc4)o3)nc2n1	-3%	-12%
CCCCCCSC1=C(C#N)C(c2ccc(C)o2)CC(=O)N1 (configuration not stated)	u	25µM*
CC(=O)O[C@]1(C)CC[C@]23CC1C(C)(C)C2CC[C@@H]3C (some centres not stated)	20%	25µM*
Cc1nc(NCc2ccccc2)c2nc(-c3ccccc3)n(CC(C)(C)CN(C)C)c2n1	48%	4µM*
O=C(OCc1nnc(-c2ccc(Cl)cc2)o1)c1ccc(=O)n(Cc2ccccc2)n1	-5%	20µM*
CO[C@H]1COC(=O)[C@H](C)NC(=O)C/C=C\[C@@H](C)[C@H](OC)COC(=O)[C@@H](OCc2ccccc2)/C=C\[C@@H]1C	x	11%[11.4 µM]
N#C/C(=C/c1ccc(N2CCCCC2)o1)C(=O)Nc1ccc(Cl)cc1	-21%	x
CCCCCCCCCCC/C=C\C(C)(C)/C=C\CCCC(=O)O	-8%	3%
CN(C)c1ccc(-c2cc(-n3ccnc3)ncn2)cc1	-14%	u
COc1ccc(Br)cc1C1CC(=O)N2CN(Cc3ccccc3)CSC2=C1C#N (configuration not stated)	u	2.5µM*
CC(=O)O[C@]12CC[N@+]3(C)CCCC[C@@H]3[C-]1Nc1ccccc12	-1%[11.4 µM]	3%[11.4 µM]
CCOC(=O)N1CCC(NC(=O)C(NC(=O)C2CCCCC2)C(C)C)CC1 (configuration not stated)	2%	9%
COc1cc(C(Nc2ccccn2)c2ccc3ccc(C)nc3c2O)cc(OC)c1O (configuration not stated)	77%	13µM*
Cn1cccc1C(=O)N1CCC[C@@]2(CCN(c3ncccn3)C2)C1	-4%	-3%
O=c1cc(-c2ccccc2)oc2cc(O)cc(O)c12	-7%	-13%[25.6 µM]
COc1ccc(-c2csc3c2[N+]2=CCC=C2C3=O)cc1	-2%[11.4 µM]	-2%[11.4 µM]
COC(=O)c1ccc(CSc2nc(C(F)(F)F)c3c(c2C#N)CCC3)o1	-12%	20µM*
SMILES	ALOX15B inhib	ALOX15 inhib
CC(=O)c1ccc2c(c1)Nc1ccccc1S2	-26%	u
CCC(C)CCCCC(=O)N[C@@H](CCN)C(=O)N[C@H](C(=O)N[C@@H](CCN)C(=O)N[C@H]1CCNC(=O)C([C@@H](C)O)NC(=O)[C@@H](CCN)NC(=O)[C@H](CCN)NC(=O)[C@H](CC(C)C)NC(=O)[C@@H](CC(C)C)NC(=O)[C@H](CCN)NC1=O)[C@@H](C)O (some centres not stated)	117%[0.0915 µM]	x
Cc1cccc(NC(=O)CN2C(=O)COc3ccc(Cl)cc32)c1C	4%	1%
O=[N+]([O-])c1cc(C(F)(F)F)ccc1NCCNC(=S)Nc1ccc(Cl)cc1	32µM*	x
NC[C@@H]1O[C@H](O[C@H]2[C@H](O)[C@H](O[C@@H]3O[C@H](CO)[C@@H](O)[C@H](N)[C@@H]3O)[C@@H](N)C[C@H]2N)[C@@H](O)[C@H](O)[C@@H]1O	5%[25.6 µM]	9%[25.6 µM]
COc1ccccc1CN1CCC2(CC1)CCN(C(C)=O)CC2	0%	5%
Nc1nc2sc3c(c2c(=O)s1)CCCC3	6%[2.29 µM]	0.79µM*
CN1CCN(c2ncc3nc(-c4ccc(Cl)cc4)c(=O)n(C)c3n2)CC1	10%	-3%
CC(=O)OCC(=O)[C@@]1(O)CCC2C3C[C@H](C)C4=CC(=O)C=CC4(C)C3C(O)CC21C (some centres not stated)	16%[0.0915 µM]	x
NC[C@H]1O[C@@H](n2cnc3c(=O)[nH]c(N)nc32)[C@@H](O)[C@@H]1O	-4%[11.4 µM]	-2%[11.4 µM]
CCCn1c(C)nc2c(NCCN(C(C)C)C(C)C)nc(C)nc21	14%	-11%
Cc1nc2cnc(N3CCNCC3)nc2n(-c2ccccc2)c1=O	8%	11%
CC1(C)CC(Nc2ccc(Nc3ccccc3)cc2)CC(C)(C)N1	4µM*	u
CCOC(=O)c1cc(C#N)c(N)nc1C	-1%	5%
CCOC(=O)CN1C(=O)S/C(=C/c2ccc(N3CCCCC3)o2)C1=O	-21%	x
Cc1cccc(NC(=O)CC2Nc3cccc4cccc(c34)NC2=O)c1 (configuration not stated)	-26%	x
C[C@H](CCC(=O)O)[C@H]1CC[C@H]2[C@H]3C(C[C@H](O)[C@]12C)[C@@]1(C)CC[C@@H](O)C[C@H]1C[C@H]3O (some centres not stated)	-8%	6%[25.6 µM]
O=C(Cc1nc2ccccc2s1)c1ccc(O)cc1O	-5%	16µM*
Cc1cc(C)nc(NS(=O)(=O)c2ccc(Br)cc2)n1	6%[2.29 µM]	2%
COc1ccc(S(=O)(=O)C(C#N)c2nc3ccccc3nc2N2CCCCC2)cc1 (configuration not stated)	u	-22%
C[C@@H]1CC2(OC[C@]3(C)O[C@H]23)O[C@H]2C[C@@]3(C)[C@@H]4CC[C@H]5C(C)(C)C(O[C@@H]6OC[C@@H](O)[C@H](O)[C@H]6O)CC[C@@]56C[C@@]46CC[C@]3(C)[C@@H]12 (some centres not stated)	2%	8%
COCc1cc(C)nc2sc(C(=O)N3CCN(c4ccccc4)CC3)c(N)c12	3%	6.3µM*
Cc1cc(O)c(C(C)(C)C)cc1Sc1cc(C(C)(C)C)c(O)cc1C	-16%	u
COc1ccccc1CNc1ccnc(-c2ccccc2CN(C)C)n1	4%	19%
CCOC(=O)c1cc(-c2ccc(/C=C3/C(=O)NC(=O)C(C#N)=C3C)o2)ccc1Cl	25µM*	x
SMILES	ALOX15B inhib	ALOX15 inhib
COc1cccc2c1[C@@H]1CN(CCCCn3c(=O)[nH]c4c(sc5ncc(-c6ccccc6)nc54)c3=O)C[C@H]1CO2	45%	13%
CCOC(=O)C1=C(CSc2nc3c(cc2C#N)CN(C)CC3)OC(N)=C(C#N)C1c1ccccc1 (configuration not stated)	12%	x
O=c1[nH]ncc2ccccc12	-17%	-4%
CC(=O)C1=C(C)NC(SCC(=O)c2ccc(Cl)c(Cl)c2)=C(C#N)C1c1ccco1 (configuration not stated)	-13%	13µM*
O=C(Cn1ncn2c(cc3ccccc32)c1=O)NCCC1=CCCCC1	-3%	16µM*
O=C(/N=C1\NC(=O)C(F)(C(F)(F)F)S1)NC1CCCCC1 (configuration not stated)	-14%	10µM*
N=C(N)SCCc1ccc(OCc2ccc([N+](=O)[O-])cc2)cc1	39%	u
C[C@@H](CCCCC(=O)Nc1ccc(C(F)(F)F)cc1)NCCc1cnc[nH]1	41%	-1%[25.6 µM]
O=C(Nc1nc(-c2ccco2)c(-c2ccco2)s1)C1CC(=O)N(c2ccc3c(c2)OCCO3)C1 (configuration not stated)	u	2.5µM*
O=C(O)c1ccc(N2CCCCC2)cc1	5%	x
NCCS(=O)O	10%	7%
Oc1ccccc1C1Nc2cccc3cccc(c23)N1	2µM*	20µM*
COc1ccc2[nH]cc(CCNc3cc(-c4ccccc4C)ncn3)c2c1	0%	u
CNc1nc(-c2ccc(N(C)C)cc2)nc2ccccc12	36%	u

Compound activity (PubChem)
